Data as given in PubChem BioAssay (NCI).
This is part of a sample that, as a whole, favours compounds with a hit. Of some 79,000 tested, about 15% had one in any assay. Cut-off read from the data, not from the text of the source: active = growth inhibition above about 70%; inactive = the rest.

Assays:
[1] = NCI Yeast Anticancer Drug Screen. Data for the rad50 strain (AID 155);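 note: 0% = growth of vehicle-only cultures of the same strain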; settings: S. cerevisiae rad50 strain growth inhibition; at 50.0 µM; active compounds read high
How it was run: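 Cells are treated with compound, grown, and their growth is then scored against vehicle-only cultures of the same repair-deficient yeast strain.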

[2] = NCI Yeast Anticancer Drug Screen. Data for the mec2-1 strain (AID 157); settings: S. cerevisiae mec2-1 strain, at 50.0 µM, active compounds read high
How it was run: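 Strain: mec2-1 (DNA repair/cell cycle alteration). Compound exposure, then growth measured; inhibition expressed relative to vehicle.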

[3] = NCI Yeast Anticancer Drug Screen. Data for the sgs1 mgt1 strain (AID 161);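 note: 0% = growth of cultures given vehicle only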; settings: S. cerevisiae sgs1 mgt1 strain, at 50.0 µM, active compounds read high
How it was run: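 Genetically altered yeast, compound exposure, growth inhibition relative to vehicle.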

[4] = NCI Yeast Anticancer Drug Screen. Data for the cln2 rad14 strain (AID 165);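 note: 0% = growth equal to vehicle treated cultures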; settings: S. cerevisiae cln2 rad14 strain, at 50.0 µM, active compounds read high
How it was run: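 Compounds are applied to the cln2 rad14 yeast strain, and growth is then compared with that of vehicle-treated cultures to give inhibition.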

[5] = NCI Yeast Anticancer Drug Screen. Data for the bub3 strain (AID 167); settings: S. cerevisiae bub3 mutant strain, at 50.0 µM, active compounds read high
How it was run: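 Part of a panel of yeast mutants defective in DNA damage repair or cell cycle regulation. Each strain is grown with compound, and inhibition is calculated relative to solvent-treated cultures.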

[6] = NCI Yeast Anticancer Drug Screen. Data for the mlh1 rad18 strain (AID 175); settings: S. cerevisiae mlh1 rad18 strain growth inhibition; at 50.0 µM; active compounds read high
How it was run: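 Read-out is yeast growth inhibition, calculated against vehicle-only controls. The compound was applied to a strain engineered with DNA damage repair alterations.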

Measured: growth inhibition

COc1ccc(C(C)c2cc3c(cc2OCC(=O)O)OCO3)cc1OC (configuration not stated)
inactive: [1] -7.65% | [2] -10.2% | [3] -6.85% | [4] -4.8% | [5] -0.2% | [6] -3.2%

CC(=O)c1c(C)[nH]c(C(=O)O)c1C
inactive: [1] 24.7% | [2] 4.3% | [3] 8.75% | [4] -14.4% | [5] 5.35% | [6] 16.6%

Cc1csc2n(C)c(=O)c3ccccc3[n+]12
inactive: [1] 16.8% | [2] 9.4% | [3] -20.4% | [4] 4.65% | [5] -1.75% | [6] 32.8%

CN(C)c1ccc(N=Nc2cccc3ccoc23)cc1
inactive: [1] 11.6% | [2] -23.6% | [3] 9.9% | [4] -28.3% | [5] 14.9% | [6] 14%

O=C(OC1COC(n2c(=O)oc3cc(Br)c(Cl)cc32)C(OC(=O)c2ccccc2)C1OC(=O)c1ccccc1)c1ccccc1 (configuration not stated)
inactive: [1] 4.55% | [2] -2.25% | [3] -8.15% | [4] -3.05% | [5] 4.85% | [6] 14.4%

O=C(O)C1CCN(Cc2oc(CO)cc(=O)c2O)C1 (configuration not stated)
inactive: [1] -31.6% | [2] -19.7% | [3] -19.2% | [4] -1.4% | [5] -24.4% | [6] -2.75%

COSCCCC(C)=O
inactive: [1] 25.5% | [2] 4% | [3] -5.15% | [4] 13.8% | [5] 6.55% | [6] 13.8%

O=C(c1ccccc1)C1C(/C=C/c2ccccc2)C(C(=O)c2ccccc2)C1/C=C/c1ccccc1 (configuration not stated)
inactive: [1] 41.2% | [2] -7.1% | [3] 11.8% | [4] 0.4% | [5] -4.5% | [6] 3.25%

CC(O)(c1ccc(Cl)cc1)c1ccc(Cl)cc1
inactive: [1] -4.05% | [2] -18.9% | [3] 1.2% | [4] -52.6% | [5] -8.75% | [6] -15.8%

CNC(=O)OCC#CCOC(=O)NC
inactive: [1] -17.5% | [2] -9.9% | [3] -23.2% | [4] -4.85% | [5] -10.5% | [6] -25.1%

O=C(c1ccccc1)c1ccccc1
inactive: [1] 23.9% | [2] 2.35% | [3] -13.2% | [4] -16.8% | [5] 14.3% | [6] 14.1%

Oc1ccc(OCc2ccccc2)cc1CN1CCOCC1
inactive: [1] 17.2% | [2] 7.85% | [3] 27.3% | [4] 7.15% | [5] 22.9% | [6] 34.5%

Oc1cc2c(cc1O)-c1[nH]ncc1CC2
inactive: [1] 24.5% | [2] 0.25% | [3] 3.35% | [4] -17.4% | [5] 4.55% | [6] -4.55%

CC(=O)Nc1ccc(C(=O)C=O)cc1
inactive: [1] -1.45% | [2] -4.4% | [3] 4.2% | [4] 26.5% | [5] -13.9% | [6] -40.8%

CC(O)C(=O)NN (configuration not stated)
inactive: [1] 0.75% | [2] -17.7% | [3] -4.95% | [4] -13.6% | [5] -4.65% | [6] 9.4%

O=C(O)Cc1ccc2c(c1)C(=O)C(=O)N2
inactive: [1] 18.6% | [2] 18.6% | [3] 7.05% | [4] -8.75% | [5] -18.7% | [6] 15.1%

NCCCNC1CCCCC1
inactive: [1] 8.8% | [2] -27.9% | [3] 2.55% | [4] -0.45% | [5] 1.7% | [6] 12.8%

COC(=O)/C=C/CCCC1CCCCC1
inactive: [1] -7.8% | [2] -3.85% | [3] 4.9% | [4] 0.45% | [5] -14.9% | [6] -13.9%

Cc1ccc2c(c1)C(=Nc1ccc(Cl)cc1)C(=O)N2
inactive: [1] -1.6% | [2] 1.7% | [3] 1.75% | [4] -0.55% | [5] 18.9% | [6] 13.1%

O=C1NC2(CCCCC2)N=C2C(Cl)CCCC12Cl (configuration not stated)
inactive: [1] -22.1% | [2] -24.5% | [3] -0.7% | [4] 21% | [5] -1.85% | [6] -8.8%

O=P(O)(O)c1ccc(I)cc1
inactive: [1] 10.5% | [2] -30.6% | [3] -12.4% | [4] 0.75% | [5] -20.3% | [6] -5.9%

COc1cc2cc3c4cc(OC)c(OC)cc4cc[n+]3cc2cc1OC
inactive: [1] -4.5% | [2] -54.5% | [3] -2.8% | [4] -12.3% | [5] -15.8% | [6] -68%

O=C1OC(/C=C/c2ccccc2)=NC/1=C\C=C\c1ccccc1
inactive: [1] 24.1% | [2] 14.8% | [3] 14.9% | [4] 14.2% | [5] 6.15% | [6] -1.65%

CS(=O)(=O)O[C@H]1[C@H](O)c2ccccc2[C@@H]1N=[N+]=[N-]
inactive: [1] 13.5% | [2] 3.95% | [3] -2.05% | [4] -3% | [5] -10.2% | [6] -51.4%

COc1cccc(-c2cc(=O)c3cc(OC)ccc3[nH]2)c1
inactive: [1] -19.8% | [2] -1.6% | [3] -14% | [4] 6.15% | [5] 13.2% | [6] -13.3%

CC(C)CNC(=O)Nc1ccccc1C(F)(F)F
inactive: [1] -6.5% | [2] -8.4% | [3] -23.6% | [4] -4.55% | [5] 7.7% | [6] -14.4%

O=C1CC2CC1C1CC(Br)C(Br)C21 (configuration not stated)
inactive: [1] -2.9% | [2] -17.3% | [3] -8.8% | [4] -4.85% | [5] -15.7% | [6] -1.1%

CC[C@H]1OC(=O)[C@H](C)[C@@H](OC2CC(C)(OC)C(O)C(C)O2)[C@H](C)[C@@H](OC2OC(C)CC(N(C)C)C2OC(=O)CCC2CCCC2)[C@](C)(O)C[C@@H](C)C(=O)[C@H](C)[C@@H](O)[C@]1(C)O (some centres not stated)
inactive: [1] 3.25% | [2] -6.95% | [3] 4.05% | [4] 0.65% | [5] 7.3% | [6] -9.55%

O=S(O)CCCCSSCC(O)CO (configuration not stated)
inactive: [1] 22.5% | [2] 9.65% | [3] 15.2% | [4] 63.5% | [5] 24.1% | [6] 13.7%

O=C1Nc2ccccc2Nc2nc3cccccc-3c21
inactive: [1] 9.85% | [2] -15.2% | [3] -2.4% | [4] 16.8% | [5] -6.6% | [6] -13.8%

NC(=O)c1ccc(NC=O)cc1
inactive: [1] -10.3% | [2] 22.2% | [3] -18.9% | [4] 25.1% | [5] -18.1% | [6] -18.9%

Cc1cccc(CP(Cc2cccc(C)c2)CC2(Cp3c4ccccc4c4ccccc43)COC2)c1
inactive: [1] 18% | [2] -0.8% | [3] 33.4% | [4] 26.9% | [5] 31.6% | [6] 34.5%

O=c1oc2ccccc2c(O)c1Oc1ccccc1
inactive: [1] -7.35% | [2] 3.5% | [3] -15.3% | [4] -10.7% | [5] -12.5% | [6] -1.05%

CCN(CC)CCSc1cc(C)c2ccc(N)nc2n1
inactive: [1] -5.65% | [2] -24% | [3] 6.6% | [4] 15.1% | [5] 8.6% | [6] -1.1%

CCOC(=O)C(=O)C1CCCC1=O (configuration not stated)
inactive: [1] -6.9% | [2] -6.65% | [3] 2.25% | [4] -0.7% | [5] 1.7% | [6] -0.6%

CC(C)(C)C(=O)OCC1C(=O)OCC1C(=O)N1Cc2cc3ccccc3nc2C1 (configuration not stated)
inactive: [1] -7.7% | [2] -19.9% | [3] 1.55% | [4] -13% | [5] -8.2% | [6] -16.2%

O=C(O)Cc1cc(=O)oc2cc(O)c(Cl)cc12
inactive: [1] 1.75% | [2] -20% | [3] -7.15% | [4] 15.8% | [5] 3.25% | [6] -5.55%

CC1(O)C(=O)N(Cc2ccccc2)c2ccccc21 (configuration not stated)
inactive: [1] 25.6% | [2] -5% | [3] -5.2% | [4] -8.5% | [5] -10.4% | [6] 4.05%

Cc1nc2c(sc(=S)n2-c2ccccc2)c2nc3ccccc3n12
inactive: [1] -9.35% | [2] -15.7% | [3] 7.7% | [4] -1.2% | [5] -2.55% | [6] -20.6%

Cc1ccc(SC(F)(F)C(F)C(F)(F)F)cc1 (configuration not stated)
inactive: [1] -4.65% | [2] -3.6% | [3] -7.75% | [4] 9.45% | [5] 7.9% | [6] -1.1%

CCC(C)NC(=O)c1ccccc1 (configuration not stated)
inactive: [1] 16.8% | [2] 17.7% | [3] 7.8% | [4] -34.5% | [5] 1.75% | [6] 15.3%

CN(C)c1nc(N)c2ccc(Cl)cc2n1
inactive: [1] -8% | [2] 10.6% | [3] -7.15% | [4] 0.85% | [5] -8.05% | [6] 8.7%
